Source: PubChem
KCNH2 3.1 inh: inhibitors of human KCNH2 3.1 potassium channel isoform; U2OS KCNH2 3.1, thallium flux FluxOr; active compounds read low; AID 720553; 0.95% of 340,000 active; activity change, % (tested at about 1.8 µM);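 active means maximum activity change below -70%; inconclusive means maximum activity change from -70% to -50%; inactive means maximum activity change above -50%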;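 further: thallium influx rate constant from kinetic fluorescence after stimulation buffer; on the % scale 0 is the no-effect control and ±100 the full control effect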
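Virally transduced U2OS (3.1 isoform, 4 h infection in dark at RT) → overnight 37 C → FluxOr + Red40 in HBSS/HEPES, 45 min → stimulation buffer, 2 min kinetic read → rate constant vs DMSO controls.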
TRHR agonist: agonists of human TRH receptor; AID 493084; activation, % at 2 µM; TRHR cells, calcium flux fluo-8, FDSS agonist mode; 0.18% of 360,000 active; in the data active means activation above about 30%; further: 0% is about no effect
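TRHR-expressing cells loaded with fluo-8 calcium dye; 23 nL library compound pin-transferred, kinetic FDSS fluorescence (Ex 480/Em 530) recorded about 180 s for agonist-induced calcium release, before a 10 nM TRH EC20 addition for potentiator mode.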
TRPML1 ag: human mucolipin-1 channel agonism; activation, % (test concentration not listed); Q9GZU1; TRPML1-expressing cells, Ca2+ dye fluorescence, FDSS; AID 624414; 0.12% of 410,000 active; in the data active means activation above about 50%; inconclusive means mostly about 30% to 49%; further: 0% is about no effect
Target sequence (Q9GZU1 whole entry, looked up): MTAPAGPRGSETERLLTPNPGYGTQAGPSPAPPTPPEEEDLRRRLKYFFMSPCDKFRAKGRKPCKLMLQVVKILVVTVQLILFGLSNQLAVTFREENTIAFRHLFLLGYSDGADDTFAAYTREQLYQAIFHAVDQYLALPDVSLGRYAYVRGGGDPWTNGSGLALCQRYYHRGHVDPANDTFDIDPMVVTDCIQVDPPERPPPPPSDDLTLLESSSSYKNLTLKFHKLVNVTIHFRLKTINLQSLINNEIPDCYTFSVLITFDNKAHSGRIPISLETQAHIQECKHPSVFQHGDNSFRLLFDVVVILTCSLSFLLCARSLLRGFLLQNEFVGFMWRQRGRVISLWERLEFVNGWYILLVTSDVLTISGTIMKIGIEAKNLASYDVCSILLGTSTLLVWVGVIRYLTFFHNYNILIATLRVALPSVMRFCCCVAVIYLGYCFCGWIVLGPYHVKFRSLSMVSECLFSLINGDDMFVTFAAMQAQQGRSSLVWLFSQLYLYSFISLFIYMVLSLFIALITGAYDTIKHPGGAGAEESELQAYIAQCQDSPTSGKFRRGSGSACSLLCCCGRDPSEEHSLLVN
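Tet-induced TRPML1-DL cells, 1,500 per well, cultured overnight, were loaded with a no-wash Ca2+ dye for 45–90 min. Calcium fluorescence was recorded on the FDSS for 110 s after compound addition, before the EC80 agonist (4 uM 54-4) was added.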
TRHR enhancer: allosteric enhancers of human TRH receptor; P34981; TRHR cells, fluo-8 calcium fluorescence, EC20 TRH enhancement; enhancement, % at 2 µM; 0.66% of 360,000 active; AID 493056; in the data active means enhancement above about 30%; further: 0% is about no effect
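TRHR-expressing cells loaded with fluo-8 calcium dye were read kinetically (ex 480/em 530) during compound addition, then stimulated with an EC20 of TRH (10 nM final). Enhancement of the Gq-mediated intracellular calcium response was scored.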
hERG WT inh: blocks the wildtype human KCNH2 potassium channel; Q12809; U2OS, BacMam KCNH2, thallium flux FluxOr; active compounds read low; activity change, % at 1.84 µM; 0.37% of 340,000 active;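 active means maximum activity change below -70%; inconclusive means maximum activity change between -70% and -50%; inactive means maximum activity change above -50%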; further: on the % scale 0 is the no-effect control and ±100 the full control effect
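U2OS cells were transduced with wild-type KCNH2 virus (2.03 x 10^8 / mL) for 4 h at room temperature, then cultured overnight at 37 C. Thallium flux was read with FluxOr dye. Rate constants were normalized to DMSO controls.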
TRPML1 inh: blocks the human TRPML1 channel; Q9GZU1; TRPML1-inducible cells, Ca2+ dye fluorescence, FDSS; active compounds read low; inhibition of EC80 agonist-evoked calcium signal; activity change, negative = inhibition, % (no concentration beside the values); 0.02% of 390,000 active; in the data active means activity change below about -50%; inconclusive means between about -30% and that limit;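 further: stimulus is agonist 54-4 at its EC80 concentration; on the % scale 0 is the no-effect control and ±100 the full control effect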
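Calcium fluorescence in TRPML1-DL cells induced overnight with Tet: a 110 s read after compound pin addition, then a 110 s antagonist read after challenge with 54-4 at 4 uM final (EC80).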
* hit, by the source's call; ? = inconclusive; . = no result shown; ! = not active in a repeat. Hits are enriched below; roughly 1.7% of the tested compounds scored in any of these assays.

SMILES	KCNH2 3.1 inh	TRHR agonist	TRPML1 ag	TRHR enhancer	hERG WT inh	TRPML1 inh
CN(C)C=Nc1ccc([N+](=O)[O-])c2ccccc12	16	.	-1	.	0	0
COc1cc(/C=C(\C#N)c2nc3c(s2)CCCC3)ccc1O	.	40*	.	4	.	.
Cn1nc(-c2ccccc2)c(C(=O)Nc2ccc(C(F)(F)F)cc2)c1Cl	-73*	0	0	0	-5	4
O=C(c1ccc([N+](=O)[O-])cc1)N(Cc1cccs1)C1CCS(=O)(=O)C1 (centres undefined)	-101*	1	0	-4	31	-19
COc1ccc(N2CCN(C3CCCCC3NS(=O)(=O)c3ccc(Cl)cc3)CC2)cc1 (centres undefined)	-19	9	63*	-3	-18	-17
CCOC(=O)c1ccc(N2C(=O)CC(N3CCN(C/C=C/c4ccccc4)CC3)C2=O)cc1 (centres undefined)	-101*	1	0	-5	-84*	-14
O=C(NC1CC1)C1=C[C@H](c2ccccc2)C[C@H](OCc2ccc(CO)cc2)O1	-181*	0	-1	3	-11	-14
O=C(CN(C(=O)CCC(=O)Nc1ccccn1)c1ccc(F)cc1)NCc1ccc(F)cc1	2	0	0	8	-19	-11
CC(=O)N1CCCc2cc(S(=O)(=O)N3CCC(C(=O)NCc4ccc(N(C)C)cc4)CC3)ccc21	.	0	0	39*	.	-16
Cc1c(S(=O)(=O)Nc2ccc(Br)cc2)c(=O)n(C)c(=O)n1C	-21	0	0	35*	4	48
CN(C)C(=O)c1ccc(NC(=O)COc2cccc3c2OC(C)(C)C3)cc1	-12	0	-1	0	-3	-6
C=C1NN(C)C(=O)N1c1ccc(OC)cc1	.	.	-1	.	.	.
CCOC(=O)c1c(NC(=O)COC(=O)c2cnccn2)sc(C)c1C	11	.	3	.	-10	27
COC(=O)c1sc2cccc(F)c2c1S(=O)(=O)N1CCN(c2ccccc2OC)CC1	.	0	1	-4	.	11
Cc1ccc2oc(C(=O)Nc3ccc(S(=O)(=O)N(C)Cc4ccccc4)cc3)cc(=O)c2c1	.	0	0	3	.	4
CSCCC(NC(=O)c1ccccc1)C(=O)N1CC(C)OC(C)C1 (centres undefined)	3	0	1	-6	5	-17
O=C(NCC(=O)N1CCN(c2ccccc2O)CC1)c1ccc(Br)o1	6	0	2	-1	-2	3
O=S(=O)(c1ccc(Br)s1)N1CCC2(CC1)OCCO2	-5	0	0	-6	6	-16
O=[N+]([O-])c1ccc(CN2CCN(Cc3c[nH]c4ccccc34)CC2)cc1	-77*	1	0	2	-38	1
Cn1c(=S)[nH]c2cc(C(=O)N3CCN(C(=O)c4ccccc4)CC3)ccc2c1=O	.	.	0	.	.	.
CCn1c2c(c(=O)n3ncc(C(=O)Nc4cccc(Cl)c4C)c13)CN(Cc1ccc(OC)cc1)CC2	.	0	2	0	.	-6
C=CC[C@H](CC(=O)OC(C)(C)C)C(=O)OC[C@H]1CCCN1C(=O)[C@H](CC=C)CC(=O)NCCO	.	.	-1	.	.	29
CCOn1c(=O)c(-c2ccc(C)cc2)[n+]([O-])c2ccccc21	-84*	-1	0	3	1	-3
O=[N+]([O-])c1ccc(/C=N/N2CCN(Cc3ccccc3)CC2)cc1	-80*	-1	1	1	-9	40
COCCCn1c(=O)c2ccccc2n(Cc2cccc(C)c2)c1=O	-12	-1	2	-1	-1	-7
SMILES	KCNH2 3.1 inh	TRHR agonist	TRPML1 ag	TRHR enhancer	hERG WT inh	TRPML1 inh
Cc1ccc(OCC(=O)N2CCC3(CC2)CC(=O)c2ccccc2O3)cc1	-29	0	-1	-2	17	6
O=C(c1ccc(-c2ccc(Cl)cc2)o1)N1CCN(c2ccc([N+](=O)[O-])cc2Cl)CC1	-83*	1	0	-6	-5	30
COc1ccc(Nc2nc(NCc3ccco3)nc(N/N=C/c3ccccc3F)n2)cc1	-97*	0	2	-4	-23	39
CC(=O)c1ccc(Oc2cc(C)nc(N3CCOCC3)n2)cc1	-136*	0	-1	-1	-2	1
Cc1ccc(S(=O)(=O)N2C[C@@H]3CCCC[C@@H]3[C@@H](C)[C@H]2c2cn(Cc3ccccc3)c3ncccc23)cc1	20	.	1	.	0	71
O=[N+]([O-])c1cccc(COc2ccccc2CN2CCOCC2)c1	6	.	-1	.	1	-8
O=C(CN1C(=O)c2cccc3cccc1c23)Nc1ccc2c(c1)OCO2	-2	-2	0	31*	2	-4
COc1ccccc1CNC(=O)c1ccc2c(=O)n3c(nc2c1)CCCCC3	18	0	1	0	-2	26
Cc1cc(NC(=O)C23CCC(C)(C(=O)O2)C3(C)C)no1 (centres undefined)	-191*	1	-1	8	-22	9
CCOc1ccc(CCN2C(=S)N([C@@H](CC(C)C)CN3CCC[C@@H]3CN3C(=S)NC[C@@H]3Cc3ccccc3)C[C@@H]2Cc2ccc(O)cc2)cc1	.	.	0	.	.	0
CCCN(CCC)CCCNC(=S)Nc1ccc2nc(N3CCN(CC)CC3)cc(C)c2c1	14	2	0	-1	-6	-8
Cn1cc(C2=C(c3ccc(Cl)cc3Cl)C(=O)NC2=O)c2ccccc21	-22	48*	24	5	-14	-10
COC(=O)C1=C(C)N(Cc2ccccc2)C(=NCCc2cccnc2)N[C@H]1c1ccc(Br)cc1	-89*	7	1	-5	-48	3
Cc1ccc(C)c(N2CCN(S(=O)(=O)c3csc(C(N)=O)c3)CC2)c1	-14	-3	1	32*!	-3	1
Cc1cccc(OCC(=O)Nc2ccc(-c3nc4ccccc4o3)cc2)c1C	.	3	1	31*	.	7
Cn1nnnc1Sc1ncnc2scc(-c3ccccc3C#N)c12	.	0	.	7	.	.
CC(=O)Oc1ccc2c(C)cc(=O)oc2c1	?	0	8	0	-3	19
Nc1nc(-c2ccc(F)cc2)cs1	3	0	0	-3	1	23
CCN1C[C@@H]2[C@@H]3C(=O)N(Cc4ccccc4)C(=O)[C@@H]3[C@](Cc3ccccc3)(C(=O)OC)N2C1=NC	-19	.	1	.	-4	-5
